In PubChem BioAssay AID1159580 (chemical genetic matrix, 2015):
About 2,000 (36%) of roughly 5,500 compounds were called active. Inconclusive results (about 18%) are left out. No stated cut-off is given here; in the data, active means normalized growth mostly below about 0.91 (no sharp cut-off); inconclusive means no clear call, values can overlap the other calls; inactive means mostly above about 0.92. The list shows a part of the results.

Experiment: chemical genetic growth profiling, strain panel (AID 1159580);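 further: tested at 20 µM; growth read once vehicle control cultures reached saturation at 30 °C; 1 = growth at the plate median or of vehicle wells; lower values mean less growth of the strain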
Details: S. cerevisiae deletion strains, growth OD

Measured: normalized growth

O=C1c2ccccc2C2(c3ccccc3)NCCN12 (configuration not stated)
inactive: locus YAL013W, strain DEP1, hits give low values 1 | locus YBR229C, strain ROT2, hits give low values 1.01 | locus YCL061C, strain MRC1, hits give low values 0.987 | locus YDL101C, strain DUN1, hits give low values 0.982 | locus YDR150W, strain NUM1, hits give low values 0.989 | locus YEL061C, strain CIN8, hits give low values 1.02 | locus YGR078C, strain PAC10, hits give low values 1.01 | locus YHR030C, strain SLT2, hits give low values 0.972 | locus YHR087W, strain rtc3, hits give low values 0.993 | locus YJL187C, strain SWE1, hits give low values 0.997 | locus YJR043C, strain POL32, hits give low values 0.956 | locus YJR075W, strain HOC1, hits give low values 1.01 | locus YLR039C, strain RIC1, hits give low values 0.976 | locus YLR058C, strain SHM2 (second series), hits give low values 0.997 | locus YLR085C, strain ARP6, hits give low values 1.04 | locus YLR262C, strain YPT6, hits give low values 0.968 | locus YML094W, strain GIM5, hits give low values 1.04 | locus YMR219W, strain ESC1, hits give low values 1 | locus YMR263W, strain SAP30, hits give low values 1.01 | locus YNL128W, strain TEP1, hits give low values 0.983 | locus YNL153C, strain GIM3, hits give low values 1.01 | locus YNL298W, strain CLA4 (second series), hits give low values 0.995 | locus YNL322C, strain KRE1, hits give low values 0.996 | locus YNR030W, strain Alg12, hits give low values 0.982 | locus YPL055C, strain LGE1, hits give low values 1.04 | locus YPL241C, strain CIN2, hits give low values 1.02 | locus YPR135W, strain CTF4, hits give low values 0.957
